Reference: PubChem BioAssay AID1903 (Southern Research Specialized Biocontainment Screening …, 2009)
Out of some 310,000 compounds screened, about 1,200 (0.39%) were called active. No rule for the calls is given here. A selection follows. Potency and affinity values are given separately.

These molecules were tested against Large T antigen (Simian virus 40) (UniProt P03070) (assay: SV40 large T antigen inhibitors, biochemical (AID 1903)). Settings: SV40 large T antigen ATPase/helicase inhibition assay; at 20 µM; hits give high values.
Large T antigen (Simian virus 40), sequence (P03070 whole entry, looked up): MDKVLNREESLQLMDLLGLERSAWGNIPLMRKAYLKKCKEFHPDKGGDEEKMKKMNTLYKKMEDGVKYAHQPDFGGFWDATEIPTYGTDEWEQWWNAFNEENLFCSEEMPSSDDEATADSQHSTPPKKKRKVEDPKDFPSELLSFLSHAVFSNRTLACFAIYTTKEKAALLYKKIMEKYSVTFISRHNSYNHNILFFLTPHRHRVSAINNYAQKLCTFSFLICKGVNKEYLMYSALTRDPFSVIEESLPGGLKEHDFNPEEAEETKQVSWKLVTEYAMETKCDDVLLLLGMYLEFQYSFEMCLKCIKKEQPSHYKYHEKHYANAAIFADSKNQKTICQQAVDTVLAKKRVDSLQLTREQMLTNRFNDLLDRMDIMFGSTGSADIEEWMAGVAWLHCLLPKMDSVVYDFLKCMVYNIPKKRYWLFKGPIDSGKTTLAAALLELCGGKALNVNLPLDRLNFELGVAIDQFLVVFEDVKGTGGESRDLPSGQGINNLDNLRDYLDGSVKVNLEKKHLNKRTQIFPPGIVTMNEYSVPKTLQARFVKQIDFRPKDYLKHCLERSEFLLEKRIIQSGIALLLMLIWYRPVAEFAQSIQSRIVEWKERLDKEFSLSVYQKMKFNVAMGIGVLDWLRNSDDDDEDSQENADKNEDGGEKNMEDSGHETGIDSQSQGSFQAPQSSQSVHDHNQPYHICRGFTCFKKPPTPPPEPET

inhibition, inactive:
O=C(Cn1ccc2ccccc2c1=O)NCC(=O)N1CCN(c2ccccc2F)CC1 5.42%
CC(=O)Nc1ccccc1OC(C)C(=O)N1CC(C)CC(C)C1 (centres undefined) 2.89%
CCOc1ccc(NC(=O)N2CCC(n3nnc4cc(C)ccc43)CC2)cc1 -5.9%
Cn1c(=O)cc(SCC(=O)Nc2ccccn2)c2ccccc21 18.7%
COC(=O)c1ccccc1NC(=O)N1CCN(S(C)(=O)=O)CC1 5.14%
CCNC(=S)N(CCc1ccccc1C)Cc1cc2cc(OC)c(OC)cc2[nH]c1=O 2.57%
COc1ccc(N(CC(=O)NCc2ccc(F)cc2)C(=O)c2snc(C(N)=O)c2N)cc1OC 5.71%
CSc1ccc(C#N)cc1NC(=O)c1cccnc1Cl 1.02%
C/C(=N\NC(=O)Cn1ccc(C(F)(F)F)n1)c1ccc(N2CCOCC2)cc1 5.06%
COc1ccc(/C=N/NC(=O)CCn2nc(C)cc2C)cc1O 32.7%
COc1ccc(O)c(/C=N\NC(=O)CCn2nnc3ccccc32)c1 9.4%
COc1cc(/C=N/NC(=O)CCn2c3ccccc3c3ccccc32)ccc1O 13.3%
COc1cc(/C=N\NC(=O)Cn2nnc3ccccc32)cc(OC)c1OC 4.84%
COc1ccc(/C=N/NC(=O)CCc2c(C)n[nH]c2C)cc1OC 0.79%
CCOc1cc(/C=N/NC(=O)CCn2nc(C)cc2C)ccc1O 33.9%
COc1ccc(/C=N/NC(=O)CCc2c(C)n[nH]c2C)cc1O 33.9%
COc1ccc(/C=N/NC(=O)Cn2nnc3ccccc32)cc1OC 9.9%
CC1CCCN(C(=O)N2c3ccccc3Sc3ccccc32)C1 (centres undefined) 6.24%
CCOC(=O)c1c(-c2ccccc2)csc1NC(=O)c1ccc(S(=O)(=O)N2CCOCC2)cc1 11.2%
C=CCn1c(COc2ccc(Cl)cc2)nnc1SCC(=O)Nc1ccc(S(N)(=O)=O)cc1 -7.84%
COc1cccc2cc(-c3nnc(-c4ccccc4)o3)c(=O)oc12 3.9%
COC(CN(C)C(C(=O)NC1CCCCC1)c1ccccc1)OC (centres undefined) -3.44%
Cc1cc(C)cc(NC(=O)Nn2cnnc2)c1 14.3%
CCCCN(Cc1ccccc1)C(=O)CCN1C(=O)C2C3C=CC(C3)C2C1=O (centres undefined) 8.63%
Cc1cc([N+](=O)[O-])ccc1NC(=O)c1cncc(Br)c1 12.5%
COC(=O)c1ccc(S(=O)(=O)c2ccc(Cl)cc2)c(N)c1 13.4%
COC(=O)c1ccc(C(=O)NC2CCSc3ccccc32)cc1 (centres undefined) 6.81%
CC(C)CCN1CCN=C1Nc1ccccc1 0.58%
Cn1c(SCc2ccc([N+](=O)[O-])cc2)nc2c(c1=O)SCC2 3.17%
c1ccc2sc(N3CCOCC3)nc2c1 20.2%
CC(C)c1ccc2nc(N)sc2c1 8.35%
Fc1ccc2nc(N3CCOCC3)sc2c1 -1.3%
Nc1nc2ccc(S(=O)(=O)c3ccc4nc(N)sc4c3)cc2s1 10.5%
CC(Sc1nc2c(c(=O)[nH]1)CCCC2)C(=O)Nc1ccccc1C#N (centres undefined) 6.43%
O=C(N/N=C/c1cnc(N2CCOCC2)s1)c1ccccc1 11.5%
O=C(COc1ccccc1)NCC(=O)NC1=NCCS1 3.88%
COc1cc(/C=C/C(=O)OCC(=O)N(C)C2CCS(=O)(=O)C2)ccc1OC(F)F (centres undefined) -1.47%
COc1cc(/C=C/C(=O)OCC(=O)NC2CCS(=O)(=O)C2)ccc1O (centres undefined) 34%
Cc1ccc(NC(=O)CN(C)S(=O)(=O)c2ccc3[nH]c(=O)oc3c2)c(C)c1 10.9%
CC1CC(C)CN(CC(=O)N2CCc3[nH]c4ccccc4c3C2)C1 (centres undefined) -3.87%
Cc1ccc(/C=C2/SC(=S)N(C3CCCCC3)C2=O)o1 31.8%
O=C1/C(=C\c2ccco2)SC(=S)N1C1CCS(=O)(=O)C1 (centres undefined) 22.2%
O=C1/C(=C/c2ccco2)SC(=S)N1C1CCS(=O)(=O)C1 (centres undefined) 33.6%
Cc1ccc(/C=C2\SC(=S)N(C3CCS(=O)(=O)C3)C2=O)o1 (centres undefined) 9.87%
COc1ccc(C2C(C(=O)Nc3ccc(OC)c(OC)c3)c3ccccc3C(=O)N2C)cc1 (centres undefined) 5.35%
CCOC(=O)c1ccc(NC(=O)CN2CCN(Cc3ccccc3)CC2)cc1 -0.24%
O=C1NC(=O)/C(=C\c2cn(Cc3ccccc3F)c3ccccc23)N1 8.29%
COc1ccc(C(=O)N/N=C(\C)Cn2nc([N+](=O)[O-])cc2C)cc1 8.1%
C/C(Cn1nc([N+](=O)[O-])cc1C)=N\NC(=O)c1ccc(C(C)(C)C)cc1 9.13%
C/C(=N\NC(=O)Cc1ccc(F)cc1)c1ccc(O)cc1 36.9%
COc1cc(/C(C)=N/NC(=O)CN2CCN(S(=O)(=O)c3ccc(C)cc3)CC2)ccc1O 20.9%
COc1cc(C(=O)N/N=C(\C)c2ccc(NC(=O)Cc3ccccc3)cc2)ccc1O 37.2%
C/C(=N\NC(=O)CCc1c(C)n[nH]c1C)c1ccc([N+](=O)[O-])cc1 3.31%
COc1ccc(-c2noc(Cc3ccccc3OC)n2)cc1 5.97%
CCOc1ccccc1C(=O)NCC(=O)N(C)Cc1cccnc1 0.45%
CC1CCc2cc(F)ccc2N1C(=O)c1cc2nc(-c3ccco3)cc(C(F)(F)F)n2n1 (centres undefined) 0.153%
Cc1ccc(-c2cc(O)cc3sc(=O)oc23)cc1C 9.82%
O=c1oc2c(-c3cccc(F)c3)cc(O)cc2s1 6.75%
Cc1cc(NC(=O)CSc2nnc3c(C)cc4ccccc4n23)no1 23.4%
CCc1cccc(C)c1NC(=O)CCCSc1nc2ccccc2s1 3.33%
COc1ccc(NCc2nnc(SCC(=O)c3ccc(OC)cc3)n2C)cc1 21.2%
COc1ccc(NCc2nnc(SCC(=O)Nc3ccc(OC)cc3)n2C)cc1 9.42%
COc1ccccc1-n1c(CNc2ccc(F)cc2)nnc1SCC(=O)Nc1cc(C)on1 25.1%
CCOc1ccc(NCc2nnc(SCC(=O)Nc3cc(C)on3)n2-c2ccccc2OC)cc1 15.1%
